The values that follow come from the supplement of paper PMC7595190.

Each structure is given as a SMILES string. A number with no mark means an inactive call.

This assay relates to MV4-11. Description: CellTox Green cytotoxicity fluorescence relative to DMSO vehicle (fold of vehicle RFU); higher = more cell death (loss of membrane integrity), active = 2 or more. The method, then: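 Paediatric AML cell lines (MV4-11, CMK, Kasumi-1; 4x10^4 cells/well, 96-well) treated with single compounds from the Selleckchem apoptosis library at 0.01, 0.1 and 1 µM. Cytotoxicity was read with CellTox Green (RFU, Ex 485/Em 520) at 24, 48 and 72 h and normalised to the 0.1% DMSO vehicle. Normalised RFU >= 2 was taken as a successful, cell-killing treatment.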

`Cn1cc(-c2ccc3c(c2)CCN3C(=O)Cc2cccc(C(F)(F)F)c2)c2c(N)ncnc21`: the “CellTox Green cytotoxicity fluorescence” value (0.01 µM, 24 h) is 0.987; the “CellTox Green cytotoxicity fluorescence” value (0.01 µM, 48 h) is 0.984; the “CellTox Green cytotoxicity fluorescence” value (0.01 µM, 72 h) is 0.979; the “CellTox Green cytotoxicity fluorescence” value (0.1 µM, 24 h) was 0.986; the “CellTox Green cytotoxicity fluorescence” value (0.1 µM, 48 h) was 0.981; the “CellTox Green cytotoxicity fluorescence” value (0.1 µM, 72 h) was 0.977. Further, the “CellTox Green cytotoxicity fluorescence” value reads like this: (1 µM, 24 h) 1.05; (1 µM, 48 h) 1.34; (1 µM, 72 h) 1.77.
As for `CC(=O)N1c2ccc(-c3ccc(C(=O)O)cc3)cc2[C@H](Nc2ccc(Cl)cc2)C[C@@H]1C`, the “CellTox Green cytotoxicity fluorescence” value is 0.931 (0.01 µM, 24 h); 0.997 (0.01 µM, 48 h); 1.17 (0.01 µM, 72 h); 0.975 (0.1 µM, 24 h); 1.43 (0.1 µM, 48 h); 2.03 (active) (0.1 µM, 72 h). Besides, the “CellTox Green cytotoxicity fluorescence” value was 1.09 (1 µM, 24 h); 1.87 (1 µM, 48 h); 2.28 (active) (1 µM, 72 h).
As for `O=C(NS(=O)(=O)c1ccc(Br)s1)c1ccc(Cl)cc1Cl` [Tasisulam], the “CellTox Green cytotoxicity fluorescence” value is, setting by setting: (0.01 µM, 24 h) 0.957; (0.01 µM, 48 h) 0.955; (0.01 µM, 72 h) 0.954; (0.1 µM, 24 h) 0.99; (0.1 µM, 48 h) 0.984; (0.1 µM, 72 h) 0.992. Besides, the “CellTox Green cytotoxicity fluorescence” value runs as follows: (1 µM, 24 h) 1; (1 µM, 48 h) 0.989; (1 µM, 72 h) 1.
With `CCOC(=O)c1[nH]c2cc(Cl)ccc2c1C(C(=O)NC(C)(C)C)N(C=O)Cc1ccc(Cl)cc1` (stereo not given), the “CellTox Green cytotoxicity fluorescence” value (0.01 µM, 24 h) was 0.983; the “CellTox Green cytotoxicity fluorescence” value (0.01 µM, 48 h) was 0.965; the “CellTox Green cytotoxicity fluorescence” value (0.01 µM, 72 h) was 0.957; the “CellTox Green cytotoxicity fluorescence” value (0.1 µM, 24 h) is 0.989; the “CellTox Green cytotoxicity fluorescence” value (0.1 µM, 48 h) is 0.983; the “CellTox Green cytotoxicity fluorescence” value (0.1 µM, 72 h) is 0.985. For the same compound, the “CellTox Green cytotoxicity fluorescence” value is, setting by setting: (1 µM, 24 h) 0.954; (1 µM, 48 h) 0.993; (1 µM, 72 h) 1.02.
With `CCCC[C@@H](C=O)NC(=O)[C@H](CC(C)C)NC(=O)OCc1ccccc1` [Calpeptin], the “CellTox Green cytotoxicity fluorescence” value (0.01 µM, 24 h) is 0.979; the “CellTox Green cytotoxicity fluorescence” value (0.01 µM, 48 h) is 0.988; the “CellTox Green cytotoxicity fluorescence” value (0.01 µM, 72 h) is 0.986; the “CellTox Green cytotoxicity fluorescence” value (0.1 µM, 24 h) was 1.01; the “CellTox Green cytotoxicity fluorescence” value (0.1 µM, 48 h) is 1.02; the “CellTox Green cytotoxicity fluorescence” value (0.1 µM, 72 h) was 1.01. Further, the “CellTox Green cytotoxicity fluorescence” value (1 µM, 24 h) is 1.01; the “CellTox Green cytotoxicity fluorescence” value (1 µM, 48 h) is 1.01; the “CellTox Green cytotoxicity fluorescence” value (1 µM, 72 h) was 0.999.
